What was measured:
Assay in all cases: log2 ratio of Biotin-Ahx-Ub-VS probe labelling (fragment/DMSO); higher = less target engagement (more negative = stronger competition), active = hit call of the paper (q ≤ 0.05, log2 ratio ≤ -1)
Conditions in all cases: compound concentration: 200 uM; treatment time: 3 h
[1] = molecular target: T1, USP19 (UniProt O94966)
T1 sequence (whole entry): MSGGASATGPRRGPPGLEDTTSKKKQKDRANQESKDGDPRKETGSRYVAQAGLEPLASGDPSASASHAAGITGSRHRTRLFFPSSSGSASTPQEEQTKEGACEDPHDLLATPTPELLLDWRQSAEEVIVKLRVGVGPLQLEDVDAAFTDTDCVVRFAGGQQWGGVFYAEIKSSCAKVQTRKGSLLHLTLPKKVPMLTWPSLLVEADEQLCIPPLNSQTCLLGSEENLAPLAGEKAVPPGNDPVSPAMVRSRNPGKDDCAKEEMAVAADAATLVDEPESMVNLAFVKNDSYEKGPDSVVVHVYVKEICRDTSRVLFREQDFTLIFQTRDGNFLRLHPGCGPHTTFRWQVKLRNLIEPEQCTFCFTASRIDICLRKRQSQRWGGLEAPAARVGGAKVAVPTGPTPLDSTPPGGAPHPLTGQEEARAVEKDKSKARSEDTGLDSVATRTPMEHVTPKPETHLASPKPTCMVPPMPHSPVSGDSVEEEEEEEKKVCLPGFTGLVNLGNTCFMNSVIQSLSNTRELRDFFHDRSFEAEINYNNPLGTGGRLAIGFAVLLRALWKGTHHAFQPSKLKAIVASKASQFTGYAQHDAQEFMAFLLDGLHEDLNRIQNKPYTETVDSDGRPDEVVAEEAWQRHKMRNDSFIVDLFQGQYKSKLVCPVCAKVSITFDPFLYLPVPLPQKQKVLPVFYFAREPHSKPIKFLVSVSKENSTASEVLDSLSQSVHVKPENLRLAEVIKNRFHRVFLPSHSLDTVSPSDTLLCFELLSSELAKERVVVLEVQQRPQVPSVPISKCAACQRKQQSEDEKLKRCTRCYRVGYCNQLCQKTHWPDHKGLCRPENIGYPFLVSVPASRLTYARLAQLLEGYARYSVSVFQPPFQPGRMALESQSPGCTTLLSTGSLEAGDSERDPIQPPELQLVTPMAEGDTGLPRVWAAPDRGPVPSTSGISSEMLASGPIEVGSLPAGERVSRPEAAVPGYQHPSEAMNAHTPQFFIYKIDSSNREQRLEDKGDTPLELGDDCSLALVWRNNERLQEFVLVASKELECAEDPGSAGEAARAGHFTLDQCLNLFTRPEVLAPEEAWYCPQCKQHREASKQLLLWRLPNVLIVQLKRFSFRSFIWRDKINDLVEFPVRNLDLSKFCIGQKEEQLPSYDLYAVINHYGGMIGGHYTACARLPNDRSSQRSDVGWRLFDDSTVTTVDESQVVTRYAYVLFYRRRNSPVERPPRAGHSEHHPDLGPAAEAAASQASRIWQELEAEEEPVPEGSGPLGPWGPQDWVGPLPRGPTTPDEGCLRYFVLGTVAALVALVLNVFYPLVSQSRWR
Summary of the method: (§1)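 HEK293T lysate in Tris/CHAPS/IGEPAL buffer with protease inhibitors (495 µg per sample) was given fragment at 200 µM or vehicle for 3 h, in triplicate. It then received Biotin-Ahx-Ub-VS at 0.5 µM final for 1 h. Labelled DUBs were NeutrAvidin-enriched, digested with LysC and trypsin, and run by diaPASEF LC-MS/MS. Values are average log2 fragment/vehicle ratios by unpaired t-test on global-median-normalised Spectronaut quantities of proteins with ≥2 unique peptides.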

[2] = molecular target: USP24 (UniProt Q9UPU5)
Sequence of USP24 (Q9UPU5 whole entry): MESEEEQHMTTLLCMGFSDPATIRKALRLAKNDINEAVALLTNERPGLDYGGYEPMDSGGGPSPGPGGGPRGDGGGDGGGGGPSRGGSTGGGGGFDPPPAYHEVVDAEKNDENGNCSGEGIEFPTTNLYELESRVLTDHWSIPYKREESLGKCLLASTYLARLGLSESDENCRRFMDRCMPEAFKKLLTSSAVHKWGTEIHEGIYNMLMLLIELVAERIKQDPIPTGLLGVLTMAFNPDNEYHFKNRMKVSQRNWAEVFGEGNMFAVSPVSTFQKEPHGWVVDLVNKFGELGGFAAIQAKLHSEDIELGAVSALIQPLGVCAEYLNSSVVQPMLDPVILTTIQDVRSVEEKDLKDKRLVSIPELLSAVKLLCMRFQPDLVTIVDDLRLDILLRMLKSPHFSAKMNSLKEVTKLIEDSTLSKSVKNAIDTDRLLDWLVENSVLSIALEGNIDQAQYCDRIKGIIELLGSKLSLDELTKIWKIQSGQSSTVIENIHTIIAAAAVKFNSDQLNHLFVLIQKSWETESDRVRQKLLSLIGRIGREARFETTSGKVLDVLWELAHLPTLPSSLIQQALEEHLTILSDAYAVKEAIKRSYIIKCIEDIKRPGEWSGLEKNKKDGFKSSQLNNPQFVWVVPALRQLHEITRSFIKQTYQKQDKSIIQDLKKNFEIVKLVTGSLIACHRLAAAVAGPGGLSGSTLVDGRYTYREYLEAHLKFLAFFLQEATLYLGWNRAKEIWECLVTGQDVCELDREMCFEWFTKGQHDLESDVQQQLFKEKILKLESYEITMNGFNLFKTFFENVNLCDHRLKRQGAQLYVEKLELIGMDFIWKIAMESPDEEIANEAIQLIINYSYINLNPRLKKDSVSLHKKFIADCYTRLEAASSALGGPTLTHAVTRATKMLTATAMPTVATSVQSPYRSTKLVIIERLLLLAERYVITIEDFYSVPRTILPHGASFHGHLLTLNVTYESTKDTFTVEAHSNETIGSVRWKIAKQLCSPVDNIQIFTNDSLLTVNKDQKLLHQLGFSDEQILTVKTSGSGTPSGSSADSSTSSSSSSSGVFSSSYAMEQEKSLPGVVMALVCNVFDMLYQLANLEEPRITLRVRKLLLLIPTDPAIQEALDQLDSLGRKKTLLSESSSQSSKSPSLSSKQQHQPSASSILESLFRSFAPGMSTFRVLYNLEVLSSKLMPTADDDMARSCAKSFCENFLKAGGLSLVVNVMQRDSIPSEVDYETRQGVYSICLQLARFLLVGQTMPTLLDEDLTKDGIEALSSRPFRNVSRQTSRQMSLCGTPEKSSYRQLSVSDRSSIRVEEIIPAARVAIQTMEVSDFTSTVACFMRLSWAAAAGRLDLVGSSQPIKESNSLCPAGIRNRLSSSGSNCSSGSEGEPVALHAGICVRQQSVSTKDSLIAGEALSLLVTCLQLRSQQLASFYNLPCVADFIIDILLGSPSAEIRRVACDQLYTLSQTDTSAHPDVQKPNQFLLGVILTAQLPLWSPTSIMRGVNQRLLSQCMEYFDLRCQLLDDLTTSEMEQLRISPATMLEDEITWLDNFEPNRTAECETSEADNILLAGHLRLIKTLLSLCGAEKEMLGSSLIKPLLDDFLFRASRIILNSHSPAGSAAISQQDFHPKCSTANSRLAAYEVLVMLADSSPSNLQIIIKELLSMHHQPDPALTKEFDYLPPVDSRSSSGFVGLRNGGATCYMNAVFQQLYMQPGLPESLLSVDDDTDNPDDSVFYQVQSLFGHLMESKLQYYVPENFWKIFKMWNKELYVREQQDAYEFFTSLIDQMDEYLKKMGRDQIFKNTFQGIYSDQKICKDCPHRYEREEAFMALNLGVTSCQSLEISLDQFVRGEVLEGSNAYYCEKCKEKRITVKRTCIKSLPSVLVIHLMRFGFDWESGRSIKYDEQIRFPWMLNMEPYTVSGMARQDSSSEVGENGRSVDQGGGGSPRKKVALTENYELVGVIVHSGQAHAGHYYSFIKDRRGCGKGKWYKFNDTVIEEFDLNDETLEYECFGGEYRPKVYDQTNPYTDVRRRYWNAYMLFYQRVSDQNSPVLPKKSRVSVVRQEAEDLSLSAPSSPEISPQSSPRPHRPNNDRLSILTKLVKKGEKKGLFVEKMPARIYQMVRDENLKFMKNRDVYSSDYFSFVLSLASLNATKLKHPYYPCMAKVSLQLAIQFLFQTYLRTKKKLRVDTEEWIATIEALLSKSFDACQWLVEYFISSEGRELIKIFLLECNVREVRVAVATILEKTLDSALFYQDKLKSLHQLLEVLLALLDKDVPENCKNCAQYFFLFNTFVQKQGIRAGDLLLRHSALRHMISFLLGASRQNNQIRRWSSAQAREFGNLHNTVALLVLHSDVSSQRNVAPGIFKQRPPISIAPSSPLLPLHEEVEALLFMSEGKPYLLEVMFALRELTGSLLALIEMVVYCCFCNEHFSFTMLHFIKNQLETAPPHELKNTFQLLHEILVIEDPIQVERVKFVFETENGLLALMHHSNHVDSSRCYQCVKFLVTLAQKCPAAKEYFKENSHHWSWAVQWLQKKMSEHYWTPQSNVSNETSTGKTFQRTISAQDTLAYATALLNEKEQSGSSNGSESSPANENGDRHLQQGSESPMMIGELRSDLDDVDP
Summary of the method: as §1

[3] = molecular target: T2, USP25 (UniProt Q9UHP3)
T2 sequence (whole entry): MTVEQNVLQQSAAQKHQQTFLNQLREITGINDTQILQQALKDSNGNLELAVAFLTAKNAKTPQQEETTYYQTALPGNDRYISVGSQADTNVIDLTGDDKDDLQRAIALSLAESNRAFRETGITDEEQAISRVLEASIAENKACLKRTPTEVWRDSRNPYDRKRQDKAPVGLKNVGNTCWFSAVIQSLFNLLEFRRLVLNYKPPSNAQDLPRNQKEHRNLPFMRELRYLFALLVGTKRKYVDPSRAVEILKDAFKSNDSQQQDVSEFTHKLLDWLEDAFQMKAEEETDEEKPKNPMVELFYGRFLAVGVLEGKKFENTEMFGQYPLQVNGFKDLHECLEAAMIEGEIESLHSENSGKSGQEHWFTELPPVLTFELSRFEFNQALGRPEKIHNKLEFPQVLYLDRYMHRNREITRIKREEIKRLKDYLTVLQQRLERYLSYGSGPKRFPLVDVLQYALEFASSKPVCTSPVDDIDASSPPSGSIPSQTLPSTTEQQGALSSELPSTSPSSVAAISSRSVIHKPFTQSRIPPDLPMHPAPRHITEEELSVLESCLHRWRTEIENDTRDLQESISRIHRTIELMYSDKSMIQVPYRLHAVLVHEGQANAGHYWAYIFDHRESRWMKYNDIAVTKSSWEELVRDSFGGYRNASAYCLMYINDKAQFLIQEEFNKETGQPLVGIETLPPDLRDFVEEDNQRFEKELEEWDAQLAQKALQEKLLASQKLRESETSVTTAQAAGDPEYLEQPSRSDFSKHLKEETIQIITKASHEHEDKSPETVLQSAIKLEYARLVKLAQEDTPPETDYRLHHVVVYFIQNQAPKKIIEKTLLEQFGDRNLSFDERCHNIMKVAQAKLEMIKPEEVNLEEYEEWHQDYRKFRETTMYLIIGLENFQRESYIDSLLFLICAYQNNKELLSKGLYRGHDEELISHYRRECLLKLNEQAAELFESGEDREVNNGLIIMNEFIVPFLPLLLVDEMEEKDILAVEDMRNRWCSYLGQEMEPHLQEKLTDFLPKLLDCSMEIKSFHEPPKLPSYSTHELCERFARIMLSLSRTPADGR
Summary of the method: as §1

[4] = molecular target: T3, USP28 (UniProt Q96RU2)
T3 sequence (whole entry): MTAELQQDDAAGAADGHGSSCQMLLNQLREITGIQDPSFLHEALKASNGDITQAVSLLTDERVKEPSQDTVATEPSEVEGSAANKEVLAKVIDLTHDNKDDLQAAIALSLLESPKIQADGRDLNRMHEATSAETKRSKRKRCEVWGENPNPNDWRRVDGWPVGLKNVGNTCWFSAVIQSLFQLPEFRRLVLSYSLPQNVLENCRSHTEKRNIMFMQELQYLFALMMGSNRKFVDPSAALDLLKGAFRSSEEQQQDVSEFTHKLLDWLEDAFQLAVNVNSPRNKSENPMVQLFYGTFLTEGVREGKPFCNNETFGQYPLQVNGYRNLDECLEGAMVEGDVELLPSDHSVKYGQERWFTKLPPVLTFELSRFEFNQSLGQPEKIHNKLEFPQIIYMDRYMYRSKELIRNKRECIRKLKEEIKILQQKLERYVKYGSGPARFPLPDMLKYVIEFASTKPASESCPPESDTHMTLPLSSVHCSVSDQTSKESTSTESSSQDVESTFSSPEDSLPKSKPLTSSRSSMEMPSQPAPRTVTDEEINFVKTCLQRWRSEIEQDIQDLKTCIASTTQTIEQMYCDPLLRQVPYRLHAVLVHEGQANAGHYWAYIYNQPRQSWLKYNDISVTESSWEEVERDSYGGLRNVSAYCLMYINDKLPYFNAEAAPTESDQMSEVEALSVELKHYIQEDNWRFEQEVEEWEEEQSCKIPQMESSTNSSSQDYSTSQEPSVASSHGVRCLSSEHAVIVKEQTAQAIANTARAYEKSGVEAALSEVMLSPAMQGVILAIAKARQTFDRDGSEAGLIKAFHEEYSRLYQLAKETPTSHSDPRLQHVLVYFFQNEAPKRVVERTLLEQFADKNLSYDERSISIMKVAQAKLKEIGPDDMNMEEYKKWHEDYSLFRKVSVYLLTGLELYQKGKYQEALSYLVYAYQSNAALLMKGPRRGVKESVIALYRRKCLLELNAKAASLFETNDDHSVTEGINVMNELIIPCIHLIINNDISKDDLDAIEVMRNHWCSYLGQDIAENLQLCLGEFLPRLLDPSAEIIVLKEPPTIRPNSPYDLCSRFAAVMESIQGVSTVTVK
Summary of the method: as §1

Measured: log2 ratio of Biotin-Ahx-Ub-VS probe labelling

Cc1nc(CN2CCCN(C(=O)CCl)CC2)no1.Cl
inactive: [1] 0.0547 | [2] 0.252 | [3] 0.233 | [4] -0.00501

— the supplement of paper PMC11732987, “Enantioselective OTUD7B fragment discovery through chemoproteomics screening and high-throughput optimisation” (Communications Chemistry, 2025)
